Most compounds without a hit are left out; they make up all but 28% or so of the library.
D1 allo mod: D1 dopamine receptor (human) allosteric modulation | 58,000 tested, 5.9% active | HEK293 D1, CRE-luciferase, dopamine EC30 potentiation; actives deviate in either direction | B-score at 10 µM;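 active = luminescence count or its row- and column-corrected plate score outside the 99.7% band of the plate's sample wells, on either side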
Target sequence (P21728 whole entry, looked up): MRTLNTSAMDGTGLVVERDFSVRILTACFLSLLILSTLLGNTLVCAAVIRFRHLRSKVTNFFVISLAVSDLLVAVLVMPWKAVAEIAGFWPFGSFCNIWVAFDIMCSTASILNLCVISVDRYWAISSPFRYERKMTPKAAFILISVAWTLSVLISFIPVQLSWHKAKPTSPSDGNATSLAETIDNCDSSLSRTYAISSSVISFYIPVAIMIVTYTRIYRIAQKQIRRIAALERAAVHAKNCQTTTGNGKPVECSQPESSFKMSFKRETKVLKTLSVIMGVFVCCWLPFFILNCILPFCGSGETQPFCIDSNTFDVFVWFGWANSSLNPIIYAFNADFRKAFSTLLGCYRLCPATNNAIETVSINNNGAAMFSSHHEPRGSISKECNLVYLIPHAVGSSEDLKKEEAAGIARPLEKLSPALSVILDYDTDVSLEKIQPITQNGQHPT
CYP2C9 activ: activators of human CYP2C9 | AID 1024 | activation factor at 5 µM | P11712 | 96,000 tested, 1.4% active | recombinant CYP2C9, luciferin-H conversion, luminescence; active compounds read high; factor 1 = untreated enzyme, 0 = blocked;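 active = activation factor of 2 or more for CYP2C9 at a 5 µM dose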
CYP2C19 inhib: human CYP2C19 inhibition | CYP2C19 Supersomes, luciferin-H EGE luminescence, 30 min | 96,000 tested, 21% active | inhibition, % at 5 µM;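 active = CYP2C19 inhibition above a set limit at 5 µM in the primary screen, cut at about 50% in these data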
hDAT+cocaine: human DAT dopamine uptake with cocaine, either direction. Q01959. LLC-PK1 hDAT cells, [14C]-dopamine uptake with cocaine IC80; actives deviate in either direction. B-score at 10 µM. 110,000 tested, 1.3% active;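 active = Z score or B-score, a plate-position-corrected score, falls beyond the plate's 99.7% confidence bounds, in either direction; inactive = both scores lie inside the 99.7% bounds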
CYP2C19 activ: activators of human cytochrome P450 2C19; 96,000 tested, under 10 active; activation factor at 5 µM; recombinant CYP2C19, luciferin-H EGE luminescence; active compounds read high; 0 = fully inhibited enzyme, 1 = untreated enzyme;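 active = activation factor of at least 2 at 5 µM in the primary screen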
CYP2C9 inhib: human CYP2C9 inhibition; P11712; CYP2C9 Supersomes, luciferin-H conversion, luminescence; inhibition, % at 5 µM; 96,000 tested, 20% active; AID 777;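 active = blocking of liver enzyme CYP2C9 beyond about 50% at 5 µM, limit read from the data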
A number is an active result; - = inactive; . = no result shown.

SMILES | D1 allo mod | CYP2C9 activ | CYP2C19 inhib | hDAT+cocaine | CYP2C19 activ | CYP2C9 inhib
Cc1cc(=O)n2nc(N3CCC(C(=O)NC4CCCc5ccccc54)CC3)sc2n1 (stereo not given) | - | - | - | - | - | -
C=C1[C@@H](C)C2[C@H](Cc3ccccc3)NC(=O)[C@]23OC(=O)CC[C@H](O)CCC[C@H](C)C/C=C/[C@H]3[C@@H]1O (stereo not given in full) | - | . | . | - | . | .
CCOC(=O)c1ccc(NC(=O)NCc2ccncc2)cc1 | - | - | - | - | - | 73.1
OCc1cn(-c2ccccc2)nc1-c1ccc(-c2nn(-c3ccccc3)cc2CO)cc1 | - | - | - | - | - | -
O=C(O)C1CCCCC1C(=O)NCCc1ccc(Cl)cc1 (stereo not given) | - | - | 75 | - | - | -
CCCCNC(=O)c1onc(CSc2cccc(F)c2)c1C(=O)O | . | - | - | - | - | 65.6
O=C(/C=C/c1ccc(-c2ccccc2[N+](=O)[O-])o1)c1ccc(Br)cc1 | . | - | - | - | - | -
Cc1nccn1Cc1cccc2ccccc12 | . | - | 51.4 | . | - | -
C=CCNC(=O)COC(=O)COc1ccc(Cl)cc1C | . | - | - | - | - | -
Cc1cc(Cl)c(S(=O)(=O)NC(C(=O)O)C(C)C)cc1OCC(=O)NC1CCCCC1 (stereo not given) | . | - | - | - | - | -
Cc1ccc(NC(=O)c2ccc(-n3cccn3)c([N+](=O)[O-])c2)cc1C | . | - | - | - | - | -
CC(=O)Nc1cccc(C(=O)OCc2ccccc2)c1 | - | - | 98 | - | - | -
CCCN(C(=S)Nc1ccccc1)C1CCS(=O)(=O)C1 (stereo not given) | . | - | - | - | - | -
Cc1cncn1CCc1nc2c3ccccc3nc(=S)n2[nH]1 | - | . | . | . | . | .
COc1cc(C(=O)NCCc2cn3ccc(C)cc3n2)cc(OC)c1OC | - | - | - | - | - | -
CCc1ccc2[nH]c(=O)c(C(c3nnnn3CCOC)N3CCN(c4ccc(F)cc4)CC3)cc2c1 (stereo not given) | - | - | 96.0 | - | - | 69.4
COc1ccc(C(=O)OC(C(=O)c2ccc(C)cc2)c2ccccc2)cc1 (stereo not given) | . | - | - | - | - | 57
CN1CCN(c2ccc([N+](=O)[O-])c(-n3nc(-c4ccccc4)c4ccccc4c3=O)c2)CC1 | . | - | - | - | - | -
CCOC(=O)C1=C(C)NC(=O)CC1c1cc2c(cc1Br)OCO2 (stereo not given) | - | - | 98.8 | - | - | 89.8
CCCCC(=O)Nc1ccc(C(=O)Nc2cccnc2)cc1 | . | - | - | - | - | -
Cc1ccc(C(=O)NCCn2cc(SCC(=O)Nc3cc(C)on3)c3ccccc32)cc1 | - | - | 91 | - | - | 86
COc1ccccc1N(C(=O)CNC(=O)c1ccco1)C(C(=O)NC1CCCC1)c1ccncc1 (stereo not given) | . | . | . | - | . | .
O=C(Cc1cccs1)NCCc1cn2ccccc2n1 | . | . | . | - | . | .
O=C(N/N=C/c1ccc(Cl)cc1)c1sccc1OCc1ccc(F)cc1 | . | - | - | - | - | -
Cc1ccnc(NC(=O)CCC(=O)N(CC(=O)NC2CCCCC2)c2cccc(C)c2C)c1 | - | - | - | - | - | 56
SMILES | D1 allo mod | CYP2C9 activ | CYP2C19 inhib | hDAT+cocaine | CYP2C19 activ | CYP2C9 inhib
CCOC(=O)c1c(-c2ccc(C)o2)csc1NC(=S)NC(=O)c1ccccc1Br | . | - | - | - | - | 71
O=C(CCCN1C(=O)CCC1=O)Nc1ccccc1F | . | - | - | - | - | -
Cc1ccc(C)c(S(=O)(=O)N2CCN(CC(=O)N3CCc4ccccc4C3)CC2)c1 | . | 3.4 | 81.0 | - | - | -
COc1ccc2nc(N=Nc3ccc(N(C)C)cc3)sc2c1 | . | - | 58 | . | - | -
COc1ccc(OCC(=O)Nc2cccc3ncccc23)cc1 | - | - | - | - | - | -
CCOC(=O)c1ccc(N2C(=O)c3n[nH]c(C)c3C2c2ccc(OC)c(OC)c2)cc1 (stereo not given) | -2.31 | - | 81.9 | - | - | 78.4
O=c1ccccn1Cc1c(Cl)cccc1Cl | . | - | - | - | - | -
COc1ccccc1C(=O)Nc1nnc(-c2ccc3c(c2)CCCC3)o1 | - | 2.1 | 75 | - | - | -
CCN(CC)S(=O)(=O)c1cc(Br)c(C)cc1OC | - | 2 | - | - | - | -
Cc1cccc(NC(=O)Nc2cccc(C#N)c2)n1 | - | - | - | - | - | -
CCC(=O)c1ccc(OCC(O)CN2CCN(S(=O)(=O)N3CCCCC3)CC2)cc1 (stereo not given) | - | - | 52 | - | - | 72
O=C(CSc1nnc(-c2ccc(Cl)s2)o1)N1CCOCC1 | - | - | - | . | - | -
COc1ccc(NC(C)=O)cc1NC(=O)CN1CCN(CC(=O)Nc2ccc(Cl)cc2)CC1 | - | - | 67 | - | - | -
CCOc1ccc(N=c2scc(-c3ccc(OC)cc3)n2CCO)cc1 | . | . | . | - | . | .
COc1ccc(CNS(=O)(=O)c2cc(OCC(N)=O)c(C)cc2Cl)cc1 | . | - | - | - | - | -
Cc1c(C(=O)NCCc2ccccc2)oc2ccc(S(=O)(=O)N3CCC4(CC3)OCCO4)cc12 | . | - | 63 | - | - | 87
COC(=O)C(Cc1c[nH]c2ccccc12)NC(C)=O (stereo not given) | . | . | . | - | . | .
CSc1nc(N2CCOCC2)c2c(c1C#N)CC(C)(C)OC2 | . | - | 61 | - | - | 97
O=C(COC(=O)c1ccc(S(=O)(=O)N2CCCC2)cc1)NCc1ccccc1 | - | - | - | - | - | 55.5
CN(C)c1nc(-c2ccccc2)nc(-c2ccc(Cl)cc2)c1C#N | . | - | - | - | - | -
O=C(Nc1cccc(O)c1)c1cc(-c2ccco2)on1 | . | 2 | - | - | - | -
C=CCOC(=O)C1=C(C)OC(N)=C(C#N)C1c1ccccc1F (stereo not given) | - | - | 81 | - | - | 56
O=S(=O)(NCc1cccnc1)c1cc(Cl)ccc1Cl | - | - | - | - | - | -
CC(=O)Cc1nsc(NC(=O)C2Cc3ccccc3C(=O)O2)n1 (stereo not given) | - | - | - | - | - | -
COC(=O)C1CCN(C(=O)c2c(-c3ccccc3Cl)noc2C)CC1 | - | - | 54.3 | - | - | -
SMILES | D1 allo mod | CYP2C9 activ | CYP2C19 inhib | hDAT+cocaine | CYP2C19 activ | CYP2C9 inhib
Cc1cc(N2CCOCC2)nc2ccc(NC(=O)CCC(=O)N3CCCCC3)cc12 | - | - | - | . | - | -
COc1ccccc1-c1ccc(NC2CCCC2)nn1 | . | . | . | - | . | .
CCO[C@@H]1OC(C(=O)Nc2ccccc2)=C[C@H](c2csc3ccccc23)[C@H]1CCCO | . | . | . | - | . | .
COc1c(S(=O)(=O)NCCN2CCOCC2)ccc(Cl)c1Cl | . | - | 80 | - | - | -
c1coc(CN2CN=C(Nc3nc4ccccc4s3)NC2)c1 | - | - | - | - | - | -
O=C1c2ccsc2SCCN1Cc1c(Cl)cccc1Cl | . | - | 97.1 | - | - | 88.7

Bioassay records (PubChem)
